# In PubChem BioAssay:
# Activity calls are given as the source filed them.
# Tests used:
# [1] = small molecules captured by biotinylated probe aFSTL3 – biochemical, small-molecule microarray, fluorescence 635/667, stem cell growth factor project, primary screen (AID 1064); conditions: higher = more signal;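 further: measures binding of the biotinylated anti-FSTL3 antibody to printed compounds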
# [2] = binders from COS7 lysate, DM2A8 probe, primary screen, torsin A project, cell lysate, small-molecule microarray, fluorescence 635/667 (AID 1065); conditions: higher = more signal, COS7 lysate expressing mutant human TOR1A
# [3] = small molecules captured by biotinylated probe aFGF2 – biochemical, small-molecule microarray, fluorescence 635/667, stem cell growth factor project, primary screen (AID 1067); conditions: higher = more signal;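 further: measures binding of biotinylated aFGF2 protein to printed compounds on slides; z-score merges feature fluorescence and signal-to-noise across triplicate slides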
# [4] = small molecules captured by biotinylated probe aFGF10 – biochemical, small-molecule microarray, fluorescence 635/667, stem cell growth factor project, primary screen (AID 1071); conditions: higher = more signal;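 further: score merges 667 nm spot intensity and signal to noise from triplicate slides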
# [5] = target: Neurogenic locus notch homolog protein 2 (Homo sapiens) (UniProt Q04721); test: small molecules binding Notch2 protein – biochemical, small-molecule microarray, 635 nm fluorescence, stem cell growth factors, primary screen (AID 1073); conditions: higher = more signal
# Neurogenic locus notch homolog protein 2 (Homo sapiens), sequence (Q04721 whole entry, looked up, canonical isoform): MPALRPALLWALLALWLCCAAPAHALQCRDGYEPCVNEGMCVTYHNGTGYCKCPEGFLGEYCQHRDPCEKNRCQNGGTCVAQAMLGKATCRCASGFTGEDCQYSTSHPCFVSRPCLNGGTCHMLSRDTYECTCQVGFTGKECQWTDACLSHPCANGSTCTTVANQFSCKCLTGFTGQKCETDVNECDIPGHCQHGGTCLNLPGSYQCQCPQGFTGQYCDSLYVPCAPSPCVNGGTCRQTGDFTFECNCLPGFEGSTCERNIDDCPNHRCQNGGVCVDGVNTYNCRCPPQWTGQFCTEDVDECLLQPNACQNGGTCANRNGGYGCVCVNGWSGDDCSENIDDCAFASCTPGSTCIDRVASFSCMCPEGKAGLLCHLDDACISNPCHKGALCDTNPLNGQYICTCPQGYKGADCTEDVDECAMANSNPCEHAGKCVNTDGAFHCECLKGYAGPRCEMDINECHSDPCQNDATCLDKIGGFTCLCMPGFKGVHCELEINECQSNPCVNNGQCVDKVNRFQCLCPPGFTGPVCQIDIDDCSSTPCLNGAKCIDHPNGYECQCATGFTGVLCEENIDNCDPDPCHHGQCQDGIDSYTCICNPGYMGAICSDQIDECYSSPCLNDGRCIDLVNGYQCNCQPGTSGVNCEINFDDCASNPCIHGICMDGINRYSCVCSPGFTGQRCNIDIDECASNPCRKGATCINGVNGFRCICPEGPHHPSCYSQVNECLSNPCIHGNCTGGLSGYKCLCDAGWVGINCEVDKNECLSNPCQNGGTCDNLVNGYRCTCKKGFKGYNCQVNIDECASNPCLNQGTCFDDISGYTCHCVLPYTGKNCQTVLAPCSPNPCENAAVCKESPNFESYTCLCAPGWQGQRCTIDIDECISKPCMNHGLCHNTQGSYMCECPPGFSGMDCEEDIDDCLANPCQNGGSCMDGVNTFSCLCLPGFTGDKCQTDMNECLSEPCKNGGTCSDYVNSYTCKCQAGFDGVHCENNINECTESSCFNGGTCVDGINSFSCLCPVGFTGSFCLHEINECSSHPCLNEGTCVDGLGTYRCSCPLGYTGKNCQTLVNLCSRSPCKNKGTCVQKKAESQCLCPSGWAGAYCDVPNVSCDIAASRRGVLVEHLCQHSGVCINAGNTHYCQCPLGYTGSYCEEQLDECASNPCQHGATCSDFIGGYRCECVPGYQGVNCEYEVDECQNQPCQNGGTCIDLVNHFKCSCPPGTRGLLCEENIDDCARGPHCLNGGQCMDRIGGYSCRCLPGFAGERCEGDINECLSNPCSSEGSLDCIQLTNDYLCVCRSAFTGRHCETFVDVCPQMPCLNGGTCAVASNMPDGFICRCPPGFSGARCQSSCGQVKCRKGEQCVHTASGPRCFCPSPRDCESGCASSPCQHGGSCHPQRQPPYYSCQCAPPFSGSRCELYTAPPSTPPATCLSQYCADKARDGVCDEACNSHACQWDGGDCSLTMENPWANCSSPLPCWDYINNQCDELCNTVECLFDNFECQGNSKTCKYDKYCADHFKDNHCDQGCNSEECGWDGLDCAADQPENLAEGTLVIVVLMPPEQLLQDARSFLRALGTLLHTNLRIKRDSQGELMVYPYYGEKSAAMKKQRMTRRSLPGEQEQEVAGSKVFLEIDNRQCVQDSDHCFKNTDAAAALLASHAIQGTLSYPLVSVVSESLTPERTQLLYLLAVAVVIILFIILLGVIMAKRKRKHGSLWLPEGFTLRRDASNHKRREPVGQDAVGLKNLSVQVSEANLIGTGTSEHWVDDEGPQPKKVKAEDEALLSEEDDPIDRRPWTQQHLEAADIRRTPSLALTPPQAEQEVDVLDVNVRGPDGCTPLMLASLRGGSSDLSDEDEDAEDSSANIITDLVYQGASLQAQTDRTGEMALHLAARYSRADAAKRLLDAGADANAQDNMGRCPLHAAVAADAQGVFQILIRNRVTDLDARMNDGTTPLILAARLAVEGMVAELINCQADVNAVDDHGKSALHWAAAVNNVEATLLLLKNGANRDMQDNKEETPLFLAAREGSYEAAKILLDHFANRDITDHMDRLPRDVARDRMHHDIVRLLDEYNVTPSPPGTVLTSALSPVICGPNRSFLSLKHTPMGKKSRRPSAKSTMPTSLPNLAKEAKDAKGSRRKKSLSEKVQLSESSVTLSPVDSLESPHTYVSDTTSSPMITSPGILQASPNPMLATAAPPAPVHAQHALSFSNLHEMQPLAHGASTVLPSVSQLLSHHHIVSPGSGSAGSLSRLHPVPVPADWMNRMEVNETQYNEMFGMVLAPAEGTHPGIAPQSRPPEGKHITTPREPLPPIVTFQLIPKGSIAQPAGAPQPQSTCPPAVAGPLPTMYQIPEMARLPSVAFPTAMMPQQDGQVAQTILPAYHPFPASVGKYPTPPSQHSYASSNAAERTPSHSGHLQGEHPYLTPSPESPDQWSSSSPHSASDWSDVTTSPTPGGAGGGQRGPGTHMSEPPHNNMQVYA
# [6] = target: Pro-neuregulin-1, membrane-bound isoform (Homo sapiens) (UniProt Q02297); test: small molecules binding neuregulin-1 protein – biochemical, small-molecule microarray, fluorescence 635/667, psychiatric disease protein project, primary screen (AID 1075); conditions: NRG1 binding, 635 nm fluorescence, higher = more signal;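 further: score combines 667 nm spot fluorescence with signal to noise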
# [7] = tested on: Neuregulin-1 EGF-like domain; test: small molecules binding NRG1 EGF domain – biochemical, small-molecule microarray, 635 nm fluorescence, primary screen (AID 1081); conditions: higher = more signal;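 further: binding of the protein to compounds printed on small-molecule microarray slides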
# [8] = FRG1 expression reporter modulators in myotubes – cell-based, C2C12 myotubes, firefly/Renilla luciferase, luminescence, FRG1 inhibition for FSHD, primary screen (AID 1084); conditions: FRG1 promoter luciferase, higher = more signal, called active from +8 up or from −8 down
# [9] = small molecules captured by biotinylated probe aFST – biochemical, small-molecule microarray, fluorescence 635/667, stem cell growth factor project, primary screen (AID 1086); conditions: higher = more signal;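 further: score merges 667 nm fluorescence with signal-to-noise of each printed compound spot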
# [10] = binders of probe aHhip on microarray, primary screen, stem cell growth factor project, biochemical, small-molecule microarray, fluorescence 635/667 (AID 1087); conditions: higher = more signal;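 further: score merges spot fluorescence at 667nm with spot signal to noise ratio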
# [11] = tested on: PRMT1 (protein arginine N-methyltransferase 1); test: small molecules binding arginine methyltransferase PRMT1 – biochemical, small-molecule microarray, 635 nm fluorescence, primary screen (AID 1088); conditions: higher = more signal;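 further: binding of Prmt1 protein to compounds spotted on small-molecule microarray slides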
# [12] = growth effects on S. cerevisiae YJM789 – YJM789 clinical isolate, OD600, 24 h, basal, primary screen (AID 1089); conditions: higher = more signal, called active from +8 up or from −8 down;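 further: growth of clinical yeast isolate S. cerevisiae YJM 789 seeded 1000 cells per well; test concentration not given here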
# [13] = S. pombe growth modifiers, basal conditions – strain 972, OD600, 24 h, no modulator, primary screen (AID 1090);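 further: basal condition with compound alone and no growth modifier present; test concentration not given here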; conditions: S. pombe 972 growth, higher = more signal, called active from +8 up or from −8 down
# [14] = budding yeast growth modifiers under rapamycin – strain BY4716, OD600, 96 h, primary screen (AID 1091); further: test concentration not given here; conditions: S. cerevisiae BY4716 + rapamycin, higher = more signal, called active from +8 up or from −8 down
# [15] = target: Torsin-1A-interacting protein 2 (Homo sapiens) (UniProt Q8NFQ8); test: small molecules binding lysate-expressed LULL1 – cell lysate, human LULL1 lysate, 635/667 nm fluorescence, primary screen (AID 1092); conditions: small-molecule microarray, hLULL1 lysate binding, 635 nm fluorescence; higher = more signal;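 further: probe is lysate of COS7 cells overexpressing human LULL1; score merges per-feature 667 nm fluorescence with signal-to-noise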
# [16] = optical density change of DRC41 E. coli – strain DRC41, OD650, 24 h, E. coli filamentation project, primary screen (AID 1093);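 further: MC1000 strain lacking acrAB efflux and sulA so SOS filamentation is blocked; test concentration not given here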; conditions: E. coli DRC41 growth, higher = more signal, called active from +8 up or from −8 down
# [17] = probe aLefty2 binding to arrayed compounds – biochemical, biotinylated probe, 635/667 nm fluorescence, primary screen (AID 1094); conditions: small-molecule microarray, higher = more signal;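 further: score merges spot fluorescence near 667 nm with spot signal-to-noise ratio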
# [18] = tested on: Noggin (protein binding on small-molecule microarray); test: small molecules binding Noggin protein – biochemical, 635/667 nm fluorescence, primary screen (AID 1095); conditions: 635 nm fluorescence, higher = more signal;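 further: score merges 667 nm feature fluorescence with signal to noise over triplicate slides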
# [19] = target: Neurogenic locus notch homolog protein 3 (Homo sapiens) (UniProt Q9UM47); test: small molecules binding NOTCH3 protein – biochemical, 635/667 nm fluorescence, primary screen (AID 1096); conditions: small-molecule microarray, 635 nm fluorescence, higher = more signal
# Neurogenic locus notch homolog protein 3 (Homo sapiens), sequence (Q9UM47 whole entry, looked up): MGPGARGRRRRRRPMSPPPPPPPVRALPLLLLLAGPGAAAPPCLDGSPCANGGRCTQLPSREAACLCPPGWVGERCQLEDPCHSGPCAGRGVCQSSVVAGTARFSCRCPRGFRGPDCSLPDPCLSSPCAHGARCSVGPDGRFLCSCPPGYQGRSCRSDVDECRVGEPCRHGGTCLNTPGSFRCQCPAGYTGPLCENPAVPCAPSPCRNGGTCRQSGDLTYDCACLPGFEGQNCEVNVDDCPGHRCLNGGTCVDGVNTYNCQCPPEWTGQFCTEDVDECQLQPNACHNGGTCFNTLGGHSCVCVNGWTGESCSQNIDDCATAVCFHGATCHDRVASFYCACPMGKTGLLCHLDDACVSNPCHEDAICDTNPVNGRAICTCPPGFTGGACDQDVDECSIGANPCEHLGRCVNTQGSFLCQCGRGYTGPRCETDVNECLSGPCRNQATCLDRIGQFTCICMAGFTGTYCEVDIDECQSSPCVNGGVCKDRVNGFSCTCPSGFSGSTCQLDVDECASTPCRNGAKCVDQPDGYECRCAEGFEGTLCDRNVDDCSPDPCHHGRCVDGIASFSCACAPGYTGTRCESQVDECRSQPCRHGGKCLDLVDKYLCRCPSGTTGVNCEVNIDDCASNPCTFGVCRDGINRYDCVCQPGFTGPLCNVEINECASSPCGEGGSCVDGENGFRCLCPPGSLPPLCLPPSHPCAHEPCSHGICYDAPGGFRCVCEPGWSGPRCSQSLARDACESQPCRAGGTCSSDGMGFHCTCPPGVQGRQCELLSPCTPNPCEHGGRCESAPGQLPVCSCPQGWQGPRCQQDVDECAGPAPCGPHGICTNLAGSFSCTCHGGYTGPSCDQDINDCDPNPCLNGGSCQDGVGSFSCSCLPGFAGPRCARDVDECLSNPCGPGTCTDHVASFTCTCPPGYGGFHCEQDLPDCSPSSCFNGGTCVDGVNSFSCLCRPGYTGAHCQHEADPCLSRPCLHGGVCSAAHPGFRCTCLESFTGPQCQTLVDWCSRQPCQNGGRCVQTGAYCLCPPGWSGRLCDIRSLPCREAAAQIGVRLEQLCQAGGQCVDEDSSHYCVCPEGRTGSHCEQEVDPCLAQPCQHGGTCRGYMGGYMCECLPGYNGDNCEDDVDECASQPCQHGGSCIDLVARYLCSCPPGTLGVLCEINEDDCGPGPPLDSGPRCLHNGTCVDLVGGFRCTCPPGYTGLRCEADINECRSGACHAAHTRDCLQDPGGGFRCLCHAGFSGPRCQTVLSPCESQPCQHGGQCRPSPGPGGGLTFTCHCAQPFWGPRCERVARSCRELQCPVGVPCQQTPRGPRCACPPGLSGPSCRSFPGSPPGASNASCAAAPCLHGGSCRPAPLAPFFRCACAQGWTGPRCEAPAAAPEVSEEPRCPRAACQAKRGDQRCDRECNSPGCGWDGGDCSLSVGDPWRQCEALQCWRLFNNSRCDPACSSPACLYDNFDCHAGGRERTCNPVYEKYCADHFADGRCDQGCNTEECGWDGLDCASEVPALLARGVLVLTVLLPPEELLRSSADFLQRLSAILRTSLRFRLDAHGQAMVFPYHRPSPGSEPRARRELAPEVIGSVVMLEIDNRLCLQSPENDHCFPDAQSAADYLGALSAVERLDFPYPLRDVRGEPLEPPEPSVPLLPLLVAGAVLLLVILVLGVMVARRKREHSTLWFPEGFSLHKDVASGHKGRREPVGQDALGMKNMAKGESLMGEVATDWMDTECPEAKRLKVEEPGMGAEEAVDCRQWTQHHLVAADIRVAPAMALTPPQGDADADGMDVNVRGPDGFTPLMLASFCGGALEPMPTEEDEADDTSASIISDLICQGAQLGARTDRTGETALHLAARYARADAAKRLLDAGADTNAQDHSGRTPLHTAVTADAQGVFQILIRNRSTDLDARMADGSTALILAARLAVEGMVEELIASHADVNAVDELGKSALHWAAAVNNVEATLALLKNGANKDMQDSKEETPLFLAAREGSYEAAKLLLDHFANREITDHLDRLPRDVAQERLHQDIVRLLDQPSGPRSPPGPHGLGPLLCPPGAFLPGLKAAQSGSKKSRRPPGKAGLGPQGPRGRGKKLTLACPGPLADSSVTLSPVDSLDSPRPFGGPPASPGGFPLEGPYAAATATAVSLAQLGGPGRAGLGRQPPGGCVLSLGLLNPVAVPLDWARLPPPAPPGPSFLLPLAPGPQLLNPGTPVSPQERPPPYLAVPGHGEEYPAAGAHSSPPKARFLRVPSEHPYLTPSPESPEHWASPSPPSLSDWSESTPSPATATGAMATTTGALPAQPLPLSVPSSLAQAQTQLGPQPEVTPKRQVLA
# [20] = probe aEGFR binding to arrayed compounds – biochemical, biotinylated probe, 635/667 nm fluorescence, primary screen (AID 1097); conditions: small-molecule microarray, higher = more signal;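 further: probe is a biotinylated anti-EGFR antibody binding compounds printed on slides; score combines fluorescence near 667 nm and signal to noise of each spot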
smiles,measurement,setting,value
COCCOC(=O)N1C(=O)[C@@]2(c3cc(C#CC4(O)CCCCCC4)ccc31)[C@H](C(=O)N1CCc3cc(OC)c(OC)cc3C1)[C@H]1C(=O)O[C@H](c3ccccc3)[C@H](c3ccccc3)N1[C@@H]2c1ccc(O)cc1,composite z-score,[1],-0.277
same,composite z-score,[2],2.26
same,composite z-score,[3],-0.01
same,composite z-score,[4],0.68
same,composite z-score,[5],1.51
same,composite z-score,[6],0.156
same,composite z-score,[7],1.16
same,z-score,[8],-0.877 (inactive)
same,composite z-score,[9],0.101
same,composite z-score,[10],-0.0618
same,composite z-score,[11],1.54
same,z-score,[12],0.449 (inactive)
same,z-score,[13],-0.929 (inactive)
same,z-score,[14],1.7 (inactive)
same,composite z-score,[15],2.96
same,z-score,[16],1.55 (inactive)
same,composite z-score,[17],-0.0699
same,composite z-score,[18],1.44
same,composite z-score,[19],1.05
same,composite z-score,[20],1.04
COCCOC(=O)N1C(=O)[C@@]2(c3cc(C#CCNC(N)=O)ccc31)[C@H](C(=O)NC[C@H](O)c1ccccc1)[C@H]1C(=O)O[C@H](c3ccccc3)[C@H](c3ccccc3)N1[C@@H]2c1ccc(OCCO)cc1,composite z-score,[1],0.102
same,composite z-score,[2],0.249
same,composite z-score,[3],0.0198
same,composite z-score,[4],0.656
same,composite z-score,[5],0.431
same,composite z-score,[6],0.634
same,composite z-score,[7],0.877
same,z-score,[8],0.769 (inactive)
same,composite z-score,[9],0.538
same,composite z-score,[10],-0.0994
same,composite z-score,[11],1.55
same,z-score,[12],2.39 (inactive)
same,z-score,[13],1.54 (inactive)
same,z-score,[14],4.57 (inactive)
same,composite z-score,[15],2.5
same,z-score,[16],0.383 (inactive)
same,composite z-score,[17],-0.0083
same,composite z-score,[18],0.683
same,composite z-score,[19],1.16
same,composite z-score,[20],-0.0828
CC(c1ccccc1)C(O)C1C=CC2C(=O)N(c3ccccc3)C(=O)C2N1Nc1ccc(C#N)cc1 (stereo not given),composite z-score,[1],-0.177
same,composite z-score,[2],0.358
same,composite z-score,[3],0.255
same,composite z-score,[4],0.752
same,composite z-score,[5],1.59
same,composite z-score,[6],1.91
same,composite z-score,[7],1.34
same,z-score,[8],-0.948 (inactive)
same,composite z-score,[9],1.42
same,composite z-score,[10],0.0139
same,composite z-score,[11],1.55
same,z-score,[12],-2.46 (inactive)
same,z-score,[13],1.16 (inactive)
same,z-score,[14],37.9 (active)
same,composite z-score,[15],3.88
same,z-score,[16],0.939 (inactive)
same,composite z-score,[17],0.123
same,composite z-score,[18],0.562
same,composite z-score,[19],1.04
same,composite z-score,[20],0.066
COC(=O)[C@@H]1N=C(c2ccc(OCCCO)cc2)O[C@@H]1c1ccccc1CN=[N+]=[N-],composite z-score,[1],0.879
same,composite z-score,[2],-0.744
same,composite z-score,[3],0.0062
same,composite z-score,[4],-0.784
same,composite z-score,[5],-0.549
same,composite z-score,[6],1.21
same,composite z-score,[7],0.945
same,z-score,[8],1.81 (inactive)
same,composite z-score,[9],0.646
same,composite z-score,[10],0.291
same,composite z-score,[11],1.01
same,z-score,[12],0.23 (inactive)
same,z-score,[13],-0.956 (inactive)
same,z-score,[14],-1.14 (inactive)
same,composite z-score,[15],1.74
same,z-score,[16],1.05 (inactive)
same,composite z-score,[17],0.109
same,composite z-score,[18],-0.0395
same,composite z-score,[19],0.327
same,composite z-score,[20],-0.0802
Cc1ccccc1C(O)C1C=CC2C(=O)N(c3ccccc3)C(=O)C2N1Nc1ccccc1F (stereo not given),composite z-score,[1],0.397
same,composite z-score,[2],0.0771
same,composite z-score,[3],0.213
same,composite z-score,[4],0.737
same,composite z-score,[5],1.16
same,composite z-score,[6],2.15
same,composite z-score,[7],0.93
same,z-score,[8],-1.35 (inactive)
same,composite z-score,[9],1.19
same,composite z-score,[10],-0.0994
same,composite z-score,[11],1.16
same,z-score,[12],0.0769 (inactive)
same,z-score,[13],0.592 (inactive)
same,z-score,[14],0.764 (inactive)
same,composite z-score,[15],3.41
same,z-score,[16],-0.927 (inactive)
same,composite z-score,[17],0.496
same,composite z-score,[18],-0.471
same,composite z-score,[19],1.12
same,composite z-score,[20],0.0122
CC(C)c1ccc(NN2C(C(O)C(C)C)C=CC3C(=O)N(c4ccccc4)C(=O)C32)cc1 (stereo not given),composite z-score,[1],0.733
same,composite z-score,[2],0.237
same,composite z-score,[3],0.225
same,composite z-score,[4],0.707
same,composite z-score,[5],1.55
same,composite z-score,[6],1.92
same,composite z-score,[7],1.31
same,z-score,[8],-0.0025 (inactive)
same,composite z-score,[9],1.3
same,composite z-score,[10],-0.208
same,composite z-score,[11],1.56
same,z-score,[12],1.39 (inactive)
same,z-score,[13],0.313 (inactive)
same,z-score,[14],1.39 (inactive)
same,composite z-score,[15],3.53
same,z-score,[16],-0.613 (inactive)
same,composite z-score,[17],0.633
same,composite z-score,[18],0.284
same,composite z-score,[19],1.04
same,composite z-score,[20],0.516
CN(C)C(=O)[C@]1(Cc2ccccc2CN=[N+]=[N-])N=C(c2ccc(OCCCO)cc2)O[C@@H]1c1ccccc1N=[N+]=[N-],composite z-score,[1],0.168
same,composite z-score,[2],0.142
same,composite z-score,[3],0.117
same,composite z-score,[4],0.41
same,composite z-score,[5],1.49
same,composite z-score,[6],1.85
same,composite z-score,[7],1.22
same,z-score,[8],-1.04 (inactive)
same,composite z-score,[9],1.22
same,composite z-score,[10],-0.264
same,composite z-score,[11],1.48
same,z-score,[12],-1.73 (inactive)
same,z-score,[13],0.498 (inactive)
same,z-score,[14],12.9 (active)
same,composite z-score,[15],3.43
same,z-score,[16],-0.0046 (inactive)
same,composite z-score,[17],0.0369
same,composite z-score,[18],0.317
same,composite z-score,[19],0.618
same,composite z-score,[20],0.0427
NCCCC[C@@H]1NC(=O)[C@H]2C[C@@H](C(=O)NCc3ccc(F)cc3)[C@@H](c3ccc(O)cc3)N2C1=O,composite z-score,[1],1.85
same,composite z-score,[2],0.0239
same,composite z-score,[3],0.113
same,composite z-score,[4],0.492
same,composite z-score,[5],0.531
same,composite z-score,[6],2.12
same,composite z-score,[7],1.3
same,z-score,[8],5.15 (inactive)
same,composite z-score,[9],1.75
same,composite z-score,[10],0.0947
same,composite z-score,[11],1.3
same,z-score,[12],0.804 (inactive)
same,z-score,[13],0.368 (inactive)
same,z-score,[14],0.656 (inactive)
same,composite z-score,[15],3.3
same,z-score,[16],-0.656 (inactive)
same,composite z-score,[17],0.726
same,composite z-score,[18],1.09
same,composite z-score,[19],0.997
same,composite z-score,[20],0.149
CC(C)CNC(=O)[C@@]1(C)c2ccccc2C(=O)N(Cc2cc(F)cc(C(F)(F)F)c2)[C@H]1c1ccc(CO)cc1,composite z-score,[1],-0.182
same,composite z-score,[2],-0.188
same,composite z-score,[3],-0.0422
same,composite z-score,[4],0.325
same,composite z-score,[5],-0.102
same,composite z-score,[6],0.669
same,composite z-score,[7],1.11
same,z-score,[8],-1.48 (inactive)
same,composite z-score,[9],0.0289
same,composite z-score,[10],0.0722
same,composite z-score,[11],1.56
same,z-score,[12],-1.08 (inactive)
same,z-score,[13],-0.428 (inactive)
same,z-score,[14],-0.629 (inactive)
same,composite z-score,[15],2.6
same,z-score,[16],0.149 (inactive)
same,composite z-score,[17],-0.0172
same,composite z-score,[18],0.602
same,composite z-score,[19],0.616
same,composite z-score,[20],-0.165
COC(=O)[C@@]1(Cc2ccccc2)[C@@H]2[C@@H](CC(=O)[C@H]2CC(=O)C(=O)N(C)C)CN1C(=O)c1ccccc1,composite z-score,[1],0.186
same,composite z-score,[2],-1
same,composite z-score,[3],-0.169
same,composite z-score,[4],0.281
same,composite z-score,[5],1.19
same,composite z-score,[6],1.89
same,composite z-score,[7],1.21
same,z-score,[8],1.1 (inactive)
same,composite z-score,[9],0.319
same,composite z-score,[10],-0.0994
same,composite z-score,[11],-0.476
same,z-score,[12],1.02 (inactive)
same,z-score,[13],1.29 (inactive)
same,z-score,[14],0.633 (inactive)
same,composite z-score,[15],3.34
same,z-score,[16],-0.2 (inactive)
same,composite z-score,[17],-0.0221
same,composite z-score,[18],-0.505
same,composite z-score,[19],-0.18
same,composite z-score,[20],0.142
